Reference: PubChem BioAssay AID887 (National Center for Advancing Translational Sciences (NCATS), 2007)
Values joined by “and” are separate entries in the source; they are usually repeats but may differ in a detail not shown here. Identical values can stand only once. The campaign covered roughly 74,000 compounds. About 1,100 (1.5%) were called active. Roughly 5% stayed inconclusive and do not appear here. Shown is part of a subset that was picked to be rich in actives. A call without a number means that no potency is given here. A number with no mark means an inactive call. The call rests on the fitted dose curve; in most records, active means well fitted inhibition curve with a large enough effect; inconclusive means small, poorly fitted or top-dose-only effect; inactive means no such curve, though single readings can be large or run the other way. Non-standard residues stand in square brackets, D forms with d. Residues, ends and D or L forms follow the SMILES beside them. Groups on a side chain read outwards from the residue. *: point of attachment. X2 = CCC(C)C(N)C1=NC(C(=O)*)CS1; Orn = NCCC[CH](N)C(=O)O

target: Polyunsaturated fatty acid lipoxygenase ALOX15 (Homo sapiens) (UniProt P16050); test: qHTS Assay for Inhibitors of 15-hLO (15-human lipoxygenase); conditions: purified 15hLO-1, xylenol orange hydroperoxide absorbance; series mostly up to 57.1 µM; further: nearly all actives have a fitted effect of over 55% in size
Method in brief: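 Inhibition is scored from a chromogenic endpoint. After 15 min enzyme-compound contact, arachidonic acid (50 uM final) reacts 6 min with 40 nM 15hLO-1 at room temperature, then Fe-XO reagent is added for 30 min and absorbance ratio recorded.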
Potency means the concentration at half of the fitted maximal effect.

Sequence of Polyunsaturated fatty acid lipoxygenase ALOX15 (Homo sapiens) (P16050 whole entry, looked up): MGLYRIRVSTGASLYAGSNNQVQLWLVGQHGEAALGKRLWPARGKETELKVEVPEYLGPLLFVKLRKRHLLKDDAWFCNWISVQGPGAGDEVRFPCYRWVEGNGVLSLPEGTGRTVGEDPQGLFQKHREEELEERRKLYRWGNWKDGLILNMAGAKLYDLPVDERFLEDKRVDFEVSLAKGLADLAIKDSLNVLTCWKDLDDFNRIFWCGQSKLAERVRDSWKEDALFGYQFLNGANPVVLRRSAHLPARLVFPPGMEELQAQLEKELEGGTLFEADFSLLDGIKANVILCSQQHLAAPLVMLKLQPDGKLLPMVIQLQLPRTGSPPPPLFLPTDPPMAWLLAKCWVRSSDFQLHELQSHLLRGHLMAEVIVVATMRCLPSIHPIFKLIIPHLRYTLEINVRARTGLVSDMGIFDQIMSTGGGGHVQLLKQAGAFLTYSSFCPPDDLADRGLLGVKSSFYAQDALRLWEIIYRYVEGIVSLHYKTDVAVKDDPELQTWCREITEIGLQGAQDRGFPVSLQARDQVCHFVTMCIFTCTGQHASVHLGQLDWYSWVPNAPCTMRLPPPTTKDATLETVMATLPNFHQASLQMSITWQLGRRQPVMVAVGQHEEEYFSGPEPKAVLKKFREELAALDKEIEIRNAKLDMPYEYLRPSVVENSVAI

Q: `COCCCn1c(CCC(=O)O)ccc1-c1ccc(F)cc1` was tested. Which Potency did it give?
A: 15.8 µM (active)

Q: With `COc1cccc([C@H](O)Cn2cc(-c3ccc(CON=C(C)C)cc3)nn2)c1` as the compound, how does the activity change, negative = inhibition read?
A: 15.5% [at 11.4 µM]

Q: Which Potency does the source give for `C=CC(=O)c1ccc2ccccc2c1` here?
A: 12.6 µM (active)

Q: For `CCOc1ccc2[nH]c(=O)c(CN(Cc3nnnn3Cc3ccccc3)CC3CCCO3)cc2c1` (stereo not given), which activity change, negative = inhibition is on record?
A: inactive

Q: For `CN(C)CCCCNC(=O)c1ccc(Cc2nc3ccccc3[nH]2)cc1`, which activity change, negative = inhibition is on record?
A: inactive

Q: For `COc1ccc(COC(=O)N/N=C2/C[C@@H](O)[C@@H](O)[C@@H]3[C@@H]4C(=O)N([C@@H](C)c5ccccc5)C(=O)[C@H]4CC[C@@H]23)cc1`, which activity change, negative = inhibition is on record?
A: 7.99% [at 11.4 µM]

Q: Which activity change, negative = inhibition does the source give for `CCOC(=O)c1cccc(NC(=O)CCn2nnc3ccccc32)c1` here?
A: inactive

Q: `COc1ccccc1OCCNCC(O)COc1cccc2[nH]c3ccccc3c12` (stereo not given) was tested. Which activity change, negative = inhibition did it give?
A: inactive

Q: How did the activity change, negative = inhibition turn out when `CC1CCCCN1CCCNC(=O)c1ccc(-n2c(=O)c(=O)[nH]c3ccccc32)cc1` (stereo not given) was run?
A: inactive

Q: With `CCOC(=O)c1sc(=S)n2c1[nH]c(=O)c1ccc(C(=O)OC)cc12` as the compound, how does the Potency read?
A: 10 µM (active)

Q: `CSc1sc(C)cc1C1C(C#N)=C(N)N(c2cccnc2)C2=C1C(=O)CCC2` (stereo not given) was tested. Which Potency did it give?
A: 15.8 µM (active)

Q: Which activity change, negative = inhibition does the source give for `COC(=O)NC(c1ccccc1)[C@]1(C(C)=O)CCCC1=O` (stereo not given in full) here?
A: 9.57% [at 11.4 µM]

Q: Which activity change, negative = inhibition does the source give for `CC1(C)OC2CO[C@]3(COS(N)(=O)=O)OC(C)(C)OC3C2O1` (stereo not given in full) here?
A: inactive

Q: For `CO[C@H]1COC(=O)[C@H](Cc2ccccc2)NC(=O)C/C=C\[C@@H](C)[C@H](OC)COC(=O)C/C=C\[C@@H]1C`, which activity change, negative = inhibition is on record?
A: 10.5% [at 11.4 µM]

Q: How did the activity change, negative = inhibition turn out when `Nc1ncnc2c1ncn2C1CC(O)C(CO)O1` (stereo not given) was run?
A: inactive

Q: How did the activity change, negative = inhibition turn out when `CCOC(=O)NCc1ccc2c(c1)OCO2` was run?
A: inactive

Q: `COC(=O)C(C(=O)OC)[C@@H]1CCCC(=O)C1` was tested. Which activity change, negative = inhibition did it give?
A: 14.4% [at 11.4 µM]

Q: Which activity change, negative = inhibition does the source give for `C=CCSc1nc2c(c(=O)[nH]1)C(C(C)C)C(C#N)=C(N)O2` (stereo not given) here?
A: inactive

Q: How did the Potency turn out when `O=C(CSc1nnc(-c2ccco2)n1-c1ccccc1)NCCc1ccccc1` was run?
A: 6.31 µM (active)

Q: With `CCC(C)C(N)C1=NC(C(=O)NC(CC(C)C)C(=O)NC(CCC(=O)O)C(=O)NC(C(=O)NCCCCC2NC(=O)C(CC(N)=O)NC(=O)C(CC(=O)O)NC(=O)C(Cc3cnc[nH]3)NC(=O)C(Cc3ccccc3)NC(=O)C(C(C)CC)NC(=O)C(CCCN)NC2=O)C(C)CC)CS1` (stereo not drawn) (cyclo(DNK([Ile-Glu-Leu-X2])[Orn]IFH); configuration not given here) as the compound, how does the activity change, negative = inhibition read?
A: inactive

Q: For `COc1c(C(C)C)oc2cc3oc(=O)ccc3cc12`, which activity change, negative = inhibition is on record?
A: inactive

Q: Which Potency does the source give for `O=C(NCc1ccccn1)c1ccc2nc(-c3ccco3)c(-c3ccco3)nc2c1` here?
A: 3.16 µM (active)

Q: Which activity change, negative = inhibition does the source give for `COC(=O)C1=C(C)Nc2ncnn2C1c1ccco1` (stereo not given) here?
A: inactive

Q: With `CCCCOCCCNC(=O)c1ccccc1OCC` as the compound, how does the activity change, negative = inhibition read?
A: 2.13% [at 11.4 µM]

Q: `c1cnn(-c2cc(N3CCOCC3)ncn2)c1` was tested. Which activity change, negative = inhibition did it give?
A: inactive

Q: `CN(C(=O)CN(CCO)CC(=O)N(C)C(C)(C)Cc1ccccc1)C(C)(C)Cc1ccccc1` was tested. Which activity change, negative = inhibition did it give?
A: inactive

Q: With `CC(C)(C)c1ccc(OC2C=CC(C#Cc3ccccc3)OC2CO)cc1` (stereo not given) as the compound, how does the activity change, negative = inhibition read?
A: -12.4% [at 11.4 µM]

Q: For `Cc1nnc(SCC(=O)N2CCc3ccccc32)n1-c1ccccc1`, which activity change, negative = inhibition is on record?
A: inactive

Q: How did the activity change, negative = inhibition turn out when `CCOC(=O)CSC1=C(C#N)C(c2sccc2C)CC(=O)N1` (stereo not given) was run?
A: inactive

Q: With `CCOc1ccc2[nH]c(=O)c(CN(Cc3nnnn3CCc3ccccc3)CC3CCCO3)cc2c1` (stereo not given) as the compound, how does the activity change, negative = inhibition read?
A: inactive

Q: How did the activity change, negative = inhibition turn out when `CCOC(=O)N1CCN(CC(=O)Nc2cc(C)nn2-c2nc3ccccc3s2)CC1` was run?
A: inactive

Q: For `Cc1nc2ccccc2c(=O)n1CCCn1ccnc1`, which activity change, negative = inhibition is on record?
A: inactive

Q: `CC(CCC(=O)O)C1CCC2C3C(O)C[C@@H]4CC(O)CC[C@@]4(C)C3CC[C@@]12C` (stereo not given in full) was tested. Which activity change, negative = inhibition did it give?
A: inactive

Q: With `NC1(C(=O)OCc2ccccc2)CCCC1` as the compound, how does the activity change, negative = inhibition read?
A: -11.8% [at 11.4 µM]

Q: Which activity change, negative = inhibition does the source give for `O=C(NCc1ccccn1)c1cc2ccccc2oc1=O` here?
A: inactive

Q: For `N#Cc1ccc(COC(=O)Cn2nnc(-c3ccccc3)n2)cc1`, which activity change, negative = inhibition is on record?
A: inactive

Q: For `CCCCCCCCCc1ccc(OCCOCCOCCOCCOCCOCCOCCOCCOCCO)cc1`, which activity change, negative = inhibition is on record?
A: inactive

Q: For `C[C@@H](c1ccccc1)N1C(=O)[C@H]2[C@H]3[C@H](O)[C@H](O)C/C(=N/OC[C@@H](O)COCc4ccco4)[C@@H]3CC[C@@H]2C1=O`, which activity change, negative = inhibition is on record?
A: 0.315% [at 11.4 µM]

Q: For `Cc1cccc(C)c1NC(=O)CCCSc1nnc(-c2ccco2)n1-c1ccccc1`, which activity change, negative = inhibition is on record?
A: inactive

Q: With `Clc1ccc(CSc2nnc([C@@H]3CCCN3)o2)cc1` as the compound, how does the activity change, negative = inhibition read?
A: inactive

Q: With `COc1ccccc1C(=O)n1nc(-c2ccccc2)nc1N` as the compound, how does the Potency read?
A: 12.6 µM (active)

Q: With `CC1(C)OC2CC(=O)OC[C@@]23C1CC(=O)[C@]1(C)C3CC[C@@]2(C)C(c3ccoc3)OC(=O)C3O[C@@]321` (stereo not given in full) as the compound, how does the activity change, negative = inhibition read?
A: inactive

Q: How did the activity change, negative = inhibition turn out when `Oc1c(Br)cc(CN(Cc2cc(Br)c(O)c(Br)c2)C2CCCCC2)cc1Br` was run?
A: 11.3% [at 11.4 µM]

Q: For `Nc1nnc(SCCN2C(=O)c3ccccc3S2(=O)=O)s1`, which activity change, negative = inhibition is on record?
A: inactive

Q: For `CCCc1[nH]nc2c1C(C1CC=CCC1)C(C#N)=C(N)O2` (stereo not given), which activity change, negative = inhibition is on record?
A: inactive

Q: For `Cc1ccc(S(=O)(=O)C(C#N)c2nc3ccccc3nc2N2CCCC2)cc1C` (stereo not given), which Potency is on record?
A: 12.6 µM (active)

Q: Which activity change, negative = inhibition does the source give for `C/C(CCN1CCCCc2nc(C)c(C)cc21)=N\O[C@@H](C)c1cn([C@@H]2COC[C@@H]2O)nn1` here?
A: 3.97% [at 11.4 µM]

Q: For `Cc1ccc2oc(=O)ccc2c1`, which activity change, negative = inhibition is on record?
A: inactive

Q: For `COc1ccc(-c2nnc(SC(=O)N3c4ccccc4Sc4ccccc43)o2)cc1`, which Potency is on record?
A: 3.16 µM (active)

Q: With `COC(=O)[C@@H]1CC[C@H](C)[C@@H](c2ccc(C)cc2)N1C(=O)c1ccc(/C=N\O[C@@H](C)c2cn([C@H](CO)Cc3ccccc3)nn2)cc1` as the compound, how does the activity change, negative = inhibition read?
A: -7.8% [at 11.4 µM] and 0.419% [at 11.4 µM]

Q: For `CCCc1nc2c(C)cc(-c3nc4ccccc4n3C)cc2n1Cc1ccc(-c2ccccc2C(=O)O)cc1`, which activity change, negative = inhibition is on record?
A: inactive

Q: How did the activity change, negative = inhibition turn out when `COC1C[C@@H](O[C@@H]2C(C)C(=O)OC(C)C(C)C(O)C(C)C(=O)[C@@]3(CO3)CC(C)C(OC3OC(C)CC(N(C)C)C3O)C2C)OC(C)[C@@H]1O` (stereo not given in full) was run?
A: inactive

Q: For `CC(=O)Oc1c2c(c3c(c1CC=C(C)C)O[C@@]14C(=CC5CC1C(C)(C)OC4(C/C=C(\C)C(=O)O)C5=O)C3=O)OC(C)(CCC=C(C)C)C=C2` (stereo not given in full), which activity change, negative = inhibition is on record?
A: inactive

Q: For `CC(=O)N1CCC2(CC1)CCN(c1ccncc1)CC2`, which activity change, negative = inhibition is on record?
A: inactive

Q: For `CO[C@@H]1COC(=O)[C@H](Cc2ccccc2)NC(=O)C/C=C\[C@@H](C)[C@H](OC)COC(=O)[C@@H](C)NC(=O)C/C=C\[C@H]1C`, which activity change, negative = inhibition is on record?
A: 2.31% [at 11.4 µM] and 5.99% [at 11.4 µM]

Q: For `COc1ccc(OCc2ccc(-c3nc4ccccc4c(=O)n3N)o2)cc1`, which activity change, negative = inhibition is on record?
A: inactive

Q: For `O=C(Oc1cc(OC(=O)c2ccccc2)c2c(c1)OC(c1ccc(OC(=O)c3ccccc3)c(OC(=O)c3ccccc3)c1)[C@@H](OC(=O)c1ccccc1)C2)c1ccccc1` (stereo not given in full), which activity change, negative = inhibition is on record?
A: inactive

Q: Which Potency does the source give for `O=c1cc(-c2ccc(O)c(O)c2)oc2cccc(O)c12` here?
A: 0.398 µM (active)

Q: For `CO[C@H]1COC(=O)CCC[C@@H](C)[C@H](OC)COC(=O)[C@@H](C)NC(=O)C/C=C\[C@@H]1C`, which activity change, negative = inhibition is on record?
A: -1.39% [at 11.4 µM]

Q: For `Nc1nc2c(nc(Cl)n2C2OC(CO)C(O)C2O)c(=O)[nH]1` (stereo not given), which activity change, negative = inhibition is on record?
A: inactive
